Measurements reported in PubChem BioAssay (Tox21).
Values without a mark were called inactive. Calls of active or inactive are those of the source. Calls come from the whole dose curve.
% is set by controls: 0 for no effect and ±100 for the full control effect.

Assay: qHTS assay to identify small molecule agonists of the sonic hedgehog signaling (Shh) pathway (AID 1259368);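 note: NIH/3T3-derived 3T3Gli1-Luc cells carrying a stable Gli1-driven firefly luciferase reporter; nearly all actives have a fitted effect of over 15% in size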
Conditions: NIH/3T3 Gli1-Luc reporter, luciferase, 24 h; series mostly up to 92.4 µM; activity change: at the top concentration
Text: National Center for Advancing Translational Sciences [NCATS]
NIH Chemical Genomics Center [NCGC]
U.S. Environmental Protection Agency [EPA]
National Institutes of Environmental Health Sciences [NIEHS]
National Toxicology Program [NTP]
The sonic hedgehog (Shh) pathway is essential for normal embryonic development. Dysregulation of the Shh pathway can cause severe developmental defects in organs. Therefore chemicals that interfere with the pathway are potential developmental toxicants. A cell line designated 3T3Gli1-Luc (DMB/OARSA/CFSAN/FDA, Laurel, MD), a NIH/3T3 derived clone containing stably integrated Gli1-Luc reporter is used to detect chemical interference of the Shh pathway, by changes in the expression of the firefly Luc gene under the control of the Gli1 transcriptional response element. This cell line was used to screen Tox21 libraries for identifying and prioritizing the potential developmental toxicants that interfere Shh pathway.
3T3 Gli1-Luc cells were dispensed at 2,000 per well in 5uL of culture medium into white solid bottom 1536-well plates (Greiner Bio-One, Monroe, NC) using a Multidrop Combi (Thermo Scientific, Waltham, MA) dispenser. The assay plates were incubated at 37 C and 5% CO2 for 4hr, and then 23nL of compounds dissolved in DMSO and positive control were transferred using a Pintool station (Wako, San Diego, CA). The assay plates were incubated at 37C and 5% CO2 for 24hr. For luciferase read, 4uL of Amplite Luciferase reporter gene assay reagent (AAT Bioquest, Inc. Sunnyvale, CA) was added to each well of the assay plates using Flying Reagent Dispenser (FRD, Aurora Discovery, San Diego, CA) and incubated at room temperature for 30min. The luminescence signal was measured using a ViewLux plate reader (Perkin Elmer, Shelton, CT).
For CCOP(=S)(OCC)Oc1nc(Cl)c(Cl)cc1Cl, the Potency was “inactive”. With C/C(=C\c1ccccc1)[N+](=O)[O-] the “activity change” value was -16.4%. In the case of C=CC(=O)OC(C)(C)C, the “activity change” value is reported as -1.01%. With C=CC(=O)NCNC(=O)C=C the “activity change” value was 1.27%. With N#CCC#N the “activity change” value was 9.07%. In the case of c1ccc(CN2CCNCC2)cc1, the “activity change” value is reported as 0.97% [at 240 µM, active compounds read high]. For C=CC(C)=O, the “activity change” value was -1.66%. For BrCC(Br)C1CCC(Br)C(Br)C1 (stereo not given), the “activity change” value was -2.21%. With CC(C)(Cl)[N+](=O)[O-] the “activity change” value was 2.04%. For CCOP(=S)(OCC)SCn1nnc2ccccc2c1=O, the “activity change” value was 3.01%. With CCC(Br)(CC)C(=O)NC(N)=O the “activity change” value was 0.296%. In the case of CCC(C)(NC(=O)c1cc(Cl)c(C)c(Cl)c1)C(=O)CCl (stereo not given), the “activity change” value is reported as -13.3%. For CCCC(Cn1cncn1)c1ccc(Cl)cc1Cl (stereo not given), the “activity change” value was 0.0118%. In the case of C[C@@H]1CC[C@H]2[C@@H](C)C(=O)O[C@@H]3O[C@@]4(C)CC[C@@H]1[C@]32OO4, the “activity change” value is reported as 0.611% [at 42.5 µM, active compounds read high]. In the case of O=[N+]([O-])C(Br)(CO)CO, the “activity change” value is reported as -12.3%. In the case of CN1C[C@H](CNC(=O)OCc2ccccc2)C[C@@H]2c3cccc4c3c(cn4C)C[C@H]21, the “activity change” value is reported as -3.3% [at 42.5 µM, active compounds read high]. In the case of CCOP(=O)(OCC)SCCSCC, the Potency is reported as “inactive”. For O=[Se]=O, the “activity change” value was -0.196% [at 42.5 µM, active compounds read high]. In the case of CC1(C)CCC(Cc2ccc(Cl)cc2)C1(O)Cn1cncn1 (stereo not given), the “activity change” value is reported as -3.23%. In the case of COC(C)(C)CCC[C@H](C)C/C=C/C(C)=C/C(=O)OC(C)C, the “activity change” value is reported as 1.41%. In the case of O=C(O)C(F)(F)C(F)(F)C(F)(F)C(F)(F)C(F)(F)C(F)(F)C(F)(F)C(F)(F)C(F)(F)C(F)(F)F, the “activity change” value is reported as 4.78%. For COc1nn(CSP(=S)(OC)OC)c(=O)s1, the “activity change” value was -2.37%. In the case of CCCN(CCCl)c1c([N+](=O)[O-])cc(C(F)(F)F)cc1[N+](=O)[O-], the “activity change” value is reported as 1.4%. In the case of Cn1sc(Cl)cc1=O, the “activity change” value is reported as 1.08%. In the case of CCCCCCCCOC(=O)c1ccc(C(=O)OCCCCCCCC)c(C(=O)OCCCCCCCC)c1, the “activity change” value is reported as -0.422%. In the case of Brc1ccc(Oc2ccccc2)cc1, the Potency is reported as “inactive”. With O=C(NC(=O)c1c(F)cccc1F)Nc1ccc(OC(F)(F)C(F)OC(F)(F)F)c(Cl)c1 (stereo not given) the “activity change” value was 0.514% [at 42.5 µM, active compounds read high]. In the case of CS/C(C)=N/OC(=O)N(C)SN(C)C(=O)O/N=C(\C)SC, the “activity change” value is reported as -13.3%. In the case of ClCC(Br)CBr (stereo not given), the “activity change” value is reported as -0.617%. With COC1=CC(=O)O[C@@H](CCc2ccccc2)C1 the “activity change” value was 0.136%. For O=C(O)c1ccccc1C(=O)Nc1cccc2ccccc12, the “activity change” value was -0.0537%. For Oc1ccc(Cl)c(Cl)c1Cl, the “activity change” value was -4.8%. With CCOC(=O)C(Cl)C(C)=O (stereo not given) the “activity change” value was 0.135%. With O=[N+]([O-])c1cc(C(F)(F)F)cc([N+](=O)[O-])c1Cl the “activity change” value was -8.58%. In the case of Sc1ccccc1Cl, the “activity change” value is reported as 1.97% [at 42.5 µM, active compounds read high]. With ClP(Cl)(Cl)(Cl)Cl the “activity change” value was 0.327%. In the case of CCCCCCCCCCOC(=O)c1ccccc1C(=O)OCCCCCCCCCC, the “activity change” value is reported as -0.201%. For Cc1c(F)c(F)c(COC(=O)C2C(/C=C(\Cl)C(F)(F)F)C2(C)C)c(F)c1F (stereo not given), the “activity change” value was 1.03%. For N#Cc1cc(I)c(O)c(I)c1, the “activity change” value was -7.25%. For CCOP(=S)(OCC)Oc1cc(Cl)c(Br)cc1Cl, the “activity change” value was 0.0642%.
